Measurements from article PMC7862700, “An all-to-all approach to the identification of sequence-specific readers for epigenetic DNA modifications on cytosine”.

Experiments:
Assay in all cases: DAPPL (digital affinity profiling via proximity ligation, sequencing); 10 mM Tris-HCl pH 7.5, 50 mM NaCl, 1 mM DTT, 4% glycerol, room temperature, 30 min; GST-TFs on glutathione beads, 16-mer random dsDNA library, 0.1% formaldehyde crosslink after washing; high values mean tight binding
Conditions in all cases: protein: recombinant; tags: N-terminal GST; dsDNA, one strand shown
FLI1 = biological target: T1, FLI1 (Homo sapiens, UniProt Q01543 1-452)
T1 sequence: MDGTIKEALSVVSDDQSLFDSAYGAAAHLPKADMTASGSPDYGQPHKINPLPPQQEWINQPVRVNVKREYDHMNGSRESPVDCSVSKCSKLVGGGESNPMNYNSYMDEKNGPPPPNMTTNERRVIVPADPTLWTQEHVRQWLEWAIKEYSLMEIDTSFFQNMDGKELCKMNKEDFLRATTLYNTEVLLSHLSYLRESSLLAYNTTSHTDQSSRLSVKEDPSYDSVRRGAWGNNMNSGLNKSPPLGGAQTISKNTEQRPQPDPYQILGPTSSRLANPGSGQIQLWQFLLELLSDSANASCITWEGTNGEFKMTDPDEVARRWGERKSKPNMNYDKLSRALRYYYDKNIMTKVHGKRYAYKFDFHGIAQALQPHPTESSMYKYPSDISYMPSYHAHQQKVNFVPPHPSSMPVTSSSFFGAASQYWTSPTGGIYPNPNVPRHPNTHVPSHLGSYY
In short: (§1)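 After expression in yeast as GST fusions, human transcription factors were bound to glutathione beads, DNA-barcoded and mixed with a tag-only sample. The pools were incubated with 200 nmole of a 16-mer random double-stranded DNA library in Tris/NaCl/DTT/glycerol buffer (30 min, room temperature), washed and crosslinked with 0.1% formaldehyde. Proximity ligation with BsaI/T4 ligase ran for 1 h at 37 °C, before PCR amplification and sequencing on an Illumina NextSeq500. Binding signal is a hexamer's read frequency for a factor divided by its frequency for the tag-only sample.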

ELK1 = biological target: T2, ELK1 (Homo sapiens, UniProt P19419 1-428)
T2 sequence: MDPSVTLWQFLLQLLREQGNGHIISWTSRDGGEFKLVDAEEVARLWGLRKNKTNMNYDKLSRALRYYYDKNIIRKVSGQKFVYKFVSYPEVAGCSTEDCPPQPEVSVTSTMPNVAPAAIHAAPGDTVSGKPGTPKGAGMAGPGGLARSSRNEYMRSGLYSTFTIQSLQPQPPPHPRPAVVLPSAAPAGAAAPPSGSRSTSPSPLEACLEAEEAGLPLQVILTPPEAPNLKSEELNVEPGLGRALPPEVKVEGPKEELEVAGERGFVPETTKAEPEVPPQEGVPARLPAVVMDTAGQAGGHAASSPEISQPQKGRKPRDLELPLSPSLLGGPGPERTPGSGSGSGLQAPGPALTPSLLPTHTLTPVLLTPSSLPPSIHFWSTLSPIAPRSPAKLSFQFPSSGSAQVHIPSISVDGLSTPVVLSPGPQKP
In short: as §1

GABPA = biological target: T3, GABPA (Homo sapiens, UniProt Q06546 1-454)
T3 sequence: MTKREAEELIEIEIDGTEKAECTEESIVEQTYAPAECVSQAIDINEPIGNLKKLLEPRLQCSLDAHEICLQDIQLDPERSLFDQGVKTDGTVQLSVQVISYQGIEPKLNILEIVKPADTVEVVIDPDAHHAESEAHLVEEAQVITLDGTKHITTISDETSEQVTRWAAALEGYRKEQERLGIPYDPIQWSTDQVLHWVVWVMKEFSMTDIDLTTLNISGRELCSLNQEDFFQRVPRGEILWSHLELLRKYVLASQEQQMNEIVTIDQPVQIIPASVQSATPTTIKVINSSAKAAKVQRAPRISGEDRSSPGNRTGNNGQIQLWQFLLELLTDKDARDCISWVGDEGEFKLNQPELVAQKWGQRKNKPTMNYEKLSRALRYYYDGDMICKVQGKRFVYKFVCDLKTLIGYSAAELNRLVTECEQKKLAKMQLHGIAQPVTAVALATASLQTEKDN
In short: as §1

ERG = biological target: T4, ERG (Homo sapiens, UniProt P11308 1-479)
T4 sequence: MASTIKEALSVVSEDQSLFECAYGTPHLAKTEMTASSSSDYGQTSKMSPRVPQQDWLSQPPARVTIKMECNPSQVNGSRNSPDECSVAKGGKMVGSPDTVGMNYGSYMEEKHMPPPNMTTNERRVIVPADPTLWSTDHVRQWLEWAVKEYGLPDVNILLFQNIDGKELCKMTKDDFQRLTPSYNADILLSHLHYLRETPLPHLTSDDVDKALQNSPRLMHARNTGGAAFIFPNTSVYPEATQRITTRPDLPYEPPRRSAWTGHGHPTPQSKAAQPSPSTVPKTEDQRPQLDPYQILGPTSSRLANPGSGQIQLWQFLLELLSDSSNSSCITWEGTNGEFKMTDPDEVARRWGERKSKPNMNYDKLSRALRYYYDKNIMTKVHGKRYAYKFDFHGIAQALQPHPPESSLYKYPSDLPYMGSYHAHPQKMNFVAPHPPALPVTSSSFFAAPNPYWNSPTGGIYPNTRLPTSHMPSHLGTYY
In short: as §1

ELF1 = ELF1 (Homo sapiens, UniProt P32519 1-619)
In short: as §1

EHF = biological target: T5, EHF (Homo sapiens, UniProt Q9NZC4 1-300)
T5 sequence: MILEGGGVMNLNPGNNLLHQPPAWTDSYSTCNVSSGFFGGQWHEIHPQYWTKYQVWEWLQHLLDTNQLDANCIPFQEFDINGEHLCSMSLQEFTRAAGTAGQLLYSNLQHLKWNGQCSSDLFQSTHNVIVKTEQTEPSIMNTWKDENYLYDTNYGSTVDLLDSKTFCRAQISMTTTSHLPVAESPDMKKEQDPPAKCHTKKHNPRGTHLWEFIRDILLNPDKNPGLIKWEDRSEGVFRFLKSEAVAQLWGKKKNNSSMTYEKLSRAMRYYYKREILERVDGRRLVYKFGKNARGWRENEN
In short: as §1

SPI1 = SPI1 (Homo sapiens, UniProt P17947 1-270)
In short: as §1

SPIB = SPIB (Homo sapiens, UniProt Q01892 1-262)
In short: as §1

ELK3 = biological target: T6, ELK3 (Homo sapiens, UniProt P41970 1-407)
T6 sequence: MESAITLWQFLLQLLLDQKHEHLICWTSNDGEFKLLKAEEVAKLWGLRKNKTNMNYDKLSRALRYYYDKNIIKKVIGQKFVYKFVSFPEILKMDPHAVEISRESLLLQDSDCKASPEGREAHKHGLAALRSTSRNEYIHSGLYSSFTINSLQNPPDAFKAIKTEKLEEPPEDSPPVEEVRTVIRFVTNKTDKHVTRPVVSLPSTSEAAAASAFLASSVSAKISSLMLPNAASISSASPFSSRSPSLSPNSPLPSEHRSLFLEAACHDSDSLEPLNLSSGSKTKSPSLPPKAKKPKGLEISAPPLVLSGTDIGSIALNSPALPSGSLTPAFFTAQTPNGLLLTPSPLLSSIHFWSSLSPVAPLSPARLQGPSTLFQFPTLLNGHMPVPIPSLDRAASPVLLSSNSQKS
In short: as §1

ELF1, sequence (P32519 whole entry): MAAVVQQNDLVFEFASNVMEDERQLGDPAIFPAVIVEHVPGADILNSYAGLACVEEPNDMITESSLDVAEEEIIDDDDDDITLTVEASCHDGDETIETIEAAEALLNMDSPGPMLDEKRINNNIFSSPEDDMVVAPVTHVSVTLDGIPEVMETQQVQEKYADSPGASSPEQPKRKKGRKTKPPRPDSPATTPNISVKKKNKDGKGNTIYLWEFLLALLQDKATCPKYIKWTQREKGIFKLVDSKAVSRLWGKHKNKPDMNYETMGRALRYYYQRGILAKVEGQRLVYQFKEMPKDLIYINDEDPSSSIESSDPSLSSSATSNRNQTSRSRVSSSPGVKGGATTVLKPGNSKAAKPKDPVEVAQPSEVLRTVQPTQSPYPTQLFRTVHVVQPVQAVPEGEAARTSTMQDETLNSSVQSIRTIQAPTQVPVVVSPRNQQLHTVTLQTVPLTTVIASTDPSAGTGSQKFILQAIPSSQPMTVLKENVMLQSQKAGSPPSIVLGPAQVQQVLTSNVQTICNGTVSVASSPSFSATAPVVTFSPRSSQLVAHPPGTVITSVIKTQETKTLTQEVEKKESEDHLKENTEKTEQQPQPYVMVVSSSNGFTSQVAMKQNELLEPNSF
SPIB, sequence (Q01892 whole entry): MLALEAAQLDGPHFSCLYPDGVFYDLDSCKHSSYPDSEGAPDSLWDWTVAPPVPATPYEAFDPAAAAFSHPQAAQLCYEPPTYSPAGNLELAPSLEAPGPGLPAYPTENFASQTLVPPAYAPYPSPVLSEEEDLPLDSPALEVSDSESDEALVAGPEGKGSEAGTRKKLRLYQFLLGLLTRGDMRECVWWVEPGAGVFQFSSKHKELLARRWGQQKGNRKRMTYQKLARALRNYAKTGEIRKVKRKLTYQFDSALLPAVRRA

With TAGATG the binding signal (FLI1) was 1.28 fold enrichment (6-mer frequency, TF over GST control), the binding signal (ELK1) was 1.29 fold enrichment (6-mer frequency, TF over GST control) and the binding signal (GABPA) was 1.27 fold enrichment (6-mer frequency, TF over GST control). The binding signal (ERG) was 1.27 fold enrichment (6-mer frequency, TF over GST control), the binding signal (ELF1) was 1.29 fold enrichment (6-mer frequency, TF over GST control) and the binding signal (EHF) was 1.26 fold enrichment (6-mer frequency, TF over GST control). For the same sequence, the binding signal (SPI1) was 1.3 fold enrichment (6-mer frequency, TF over GST control), the binding signal (SPIB) was 1.24 fold enrichment (6-mer frequency, TF over GST control) and the binding signal (ELK3) was 1.31 fold enrichment (6-mer frequency, TF over GST control).
